Source: PubChem BioAssay (National Center for Advancing Translational Sciences (NCATS))
In the library only some 12% were active in any assay of this set; here they are far more common.
ALDH1A1 inh: qHTS Assay for Inhibitors of Aldehyde Dehydrogenase 1 (ALDH1A1). Aldehyde dehydrogenase 1A1 (Homo sapiens), P00352. Purified ALDH1A1, NADH fluorescence, propionaldehyde substrate. Potency, µM (series often up to 75.3 µM), for inactives: at the highest dose activity, negative = inhibition, usual class: inhibitors. 220,000 tested, 7.3% active. AID 1030, 2008; active means well fitted inhibition curve with a large enough effect, not every such curve was filed as active; inconclusive means small, poorly fitted or top-dose-only effect, or another doubt; inactive means no such curve, though single readings can be large or run the other way;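 further: plate controls were no enzyme wells and a reference inhibitor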
PLK1 PBD inh: qHTS for Inhibitors of PLK1-PDB (polo-like kinase 1 - polo-box domain): Primary Screen | AID 720504, 2013 | Potency, µM, for inactives: max response, negative = inhibition, actives largely listed as inhibitors | Plk1 PBD binding of FITC phosphopeptide, fluorescence polarization | 360,000 tested, 2.8% active | Serine/threonine-protein kinase PLK1 (Homo sapiens), P53350; further: series mostly up to about 57 µM; nearly all actives have a fitted effect of over 65% in size
VP16 counter: VP16 counterscreen qHTS for inhibitors of ROR gamma transcriptional activity | Potency, µM (series often up to 53.6 µM), for the others: at the top dose activity, negative = inhibition, hits mostly inhibitors | 310,000 tested, 3.5% active | AID 2546, 2010 | Drosophila S2 Gal4-VP16 UAS-luciferase, luminescence, 20 h;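 further: Gal4-VP16 expression switched on by copper sulfate through the metallothionein promoter; nearly all actives have a fitted effect of over 50% in size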
Sfp PPTase inh: qHTS Assay for Inhibitors of Bacillus subtilis Sfp phosphopantetheinyl transferase (PPTase); 4'-phosphopantetheinyl transferase ffp (Bacillus subtilis), Q9F4F7; Biochemical Sfp PPTase activity, qHTS; Potency, µM, without a hit: largest response in the series, negative = inhibition, most hits filed as inhibitors; 310,000 tested, 3.5% active; AID 1490, 2009;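 further: the enzyme is Sfp with the accession as filed and its product quenches rhodamine fluorescence; 0% = enzyme reaction without inhibitor and -100% = no enzyme wells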
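Fluorescence-quenching assay with 15 nM Sfp, 5 uM rhodamine-CoA and 12.5 uM BHQ-2-labelled ybbR peptide in pH 7.6 Hepes/MgCl2 buffer. Enzyme was pre-incubated with compound for 15 min at room temperature. Rate was taken from the 30-min fluorescence change (525/598 nm).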
RORgamma inh: qHTS for inhibitors of ROR gamma transcriptional activity; AID 2551, 2010; Drosophila S2 Gal4-RORgamma UAS-luciferase reporter, 20 h; Nuclear receptor ROR-gamma (Mus musculus), P51450; 310,000 tested, 5.4% active; Potency, µM (top dose mostly 53.6 µM), for inactives: at the highest dose activity change, negative = inhibition, hits mostly inhibitors; further: nearly all actives have a fitted effect of over 60% in size
Target sequence (P51450 whole entry, looked up, the tested form may be a part): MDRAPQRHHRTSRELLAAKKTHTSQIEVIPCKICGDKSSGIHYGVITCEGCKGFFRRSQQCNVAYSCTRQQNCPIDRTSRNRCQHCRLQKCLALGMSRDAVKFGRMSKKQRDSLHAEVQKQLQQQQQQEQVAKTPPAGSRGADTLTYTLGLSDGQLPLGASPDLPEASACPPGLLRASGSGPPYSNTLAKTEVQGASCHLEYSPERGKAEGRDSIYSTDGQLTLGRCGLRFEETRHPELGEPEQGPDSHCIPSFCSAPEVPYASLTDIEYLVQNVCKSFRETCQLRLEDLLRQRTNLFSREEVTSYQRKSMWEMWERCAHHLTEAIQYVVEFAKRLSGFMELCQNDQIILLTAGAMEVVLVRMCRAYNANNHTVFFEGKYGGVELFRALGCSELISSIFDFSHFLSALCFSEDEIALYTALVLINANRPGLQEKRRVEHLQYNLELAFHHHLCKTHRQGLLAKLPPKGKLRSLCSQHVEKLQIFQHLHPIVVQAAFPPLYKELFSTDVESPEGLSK
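Stably transfected Drosophila Schneider cells are the test system, with ROR gamma fused to Gal4 and luciferase under UAS control; luminescence is read after 20 hr of 700 uM copper sulfate induction at ambient temperature.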
An asterisk follows results filed as active; ? = inconclusive; . = no result shown; [ ] = dose if it differs, or a comment. Unless noted, the call rests on the fitted dose curve; in most records, active means well fitted curve in the direction sought with a large enough effect; inconclusive means small, poorly fitted or top-dose-only effect, or another doubt; inactive means no such curve, though single readings can be large; an effect the other way counts as inactive or inconclusive. Unless noted, on the % scale 0 is the no-effect control and ±100 the full control effect; potency means the concentration at half of the fitted maximal effect.

SMILES	ALDH1A1 inh	PLK1 PBD inh	VP16 counter	Sfp PPTase inh	RORgamma inh
COc1cccc(-c2csc(N3CCN(C(=S)Nc4ccccc4Cl)CC3)n2)c1	-10%	-8%	?	20%	11µM*
COc1ccc(/C(O)=C2/C(=O)C(=O)N(Cc3ccco3)C2c2cccs2)cc1 (stereo not drawn)	6%	-13%	1%	10µM*	14%
CCOc1cccc(NC(=O)/C(C#N)=C\c2cccnc2)c1	-5%	19µM*	-11%	14%	13%
O=C(NCc1ccco1)c1cc(-c2cccs2)on1	22µM*	-4%	8%	?	4%
O=C(Nc1nnc(SCc2ccc(F)cc2)s1)c1ccc2c(c1)C(=O)N(c1ccccc1Cl)C2=O	1.3µM*	-16%	1%	1%	13%
COc1ccc(-c2cc3nc(C)cc(N4CCN(C(=O)c5cccnc5)CC4)n3n2)cc1	.	-14%	.	.	.
COc1ccccc1N1CCN(C(=O)CSc2nc(-c3ccco3)cc(C(F)(F)F)n2)CC1	7.9µM*	-10%	-1%	?	11%
CCCCOCCOCCOCc1cc2c(cc1CCC)OCO2	10µM*	.	-9%	25%	6%[10 µM]
Cc1cc(C)n(-c2nc3ccccc3c(=O)n2OCC(C)C)n1	.	-8%	2%	11%	?
Cc1ccc(-c2csc(C(O)c3ccc(F)c(F)c3)n2)cc1C (stereo not drawn)	.	2%	.	.	.
O=C(CN1C(=O)NC2(CCCc3ccccc32)C1=O)NCc1ccc(Cl)cc1Cl (stereo not drawn)	.	-3%	.	10%	.
CC(=O)c1cccc(NC(=S)Nc2cccc3ccccc23)c1	.	-18%	11µM*	-15%	13µM*
CC(C)C(C(=O)Nc1nccs1)c1ccc(Cl)cc1 (stereo not drawn)	3%	-13%	?	15%	14µM*
CCN(CC)C(=O)c1sc(NC(=O)Cc2ccccc2)c(C#N)c1C	?	1%	2%	-1%	6.3µM*
CC(C)Sc1nnc(NC(=O)c2ccco2)s1	14µM*	-29%	-13%	-25%	-18%
Cc1ccc(O)c(N=Cc2cc(Cc3ccccc3)cc([N+](=O)[O-])c2O)c1	14µM*	?	-17%[10 µM]	8.9µM*	13µM*
COC(=O)C1=C(C(=O)OC)[C@@H]2N(C)c3ccc(OC)cc3[C@@]23C[C@@H](C(=O)OC)N(S(=O)(=O)c2c(C)noc2C)C3=N1	7%[13.5 µM]	.	.	9%	.
O=C(CSc1ccc(-c2ccco2)nn1)N1CCCC1	?	-5%	0%	50µM*	1%
Cc1cccc(-c2nnc(SCc3ccccc3)o2)c1	3%	-17%	-29%	-12%	14µM*
COc1cc(NC(=S)Nc2ccccn2)cc(OC)c1OC	-12%	2%	22µM*	8%	3.5µM*
COC(=O)c1cccc(NC(=O)CN2CCN(Cc3ccccc3)CC2)c1	25µM*	-4%	7%	17%	?
Cc1cc(=O)c(C(=O)N[C@@H](C(=O)N[C@@H]2C(=O)N3C(C(=O)O)=C(CSc4nnnn4C)CS[C@H]23)c2ccc(O)cc2)c[nH]1	.	.	-1%	-23%	16%
CCOC(=O)c1c(NC(=O)Cn2nnc3ccccc32)sc2c1CCC(C)C2 (stereo not drawn)	-2%	-2%	-4%	9%	?
CC(C)(C)OC(=O)NC(NC(=O)OCC1c2ccccc2-c2ccccc21)C(=O)O (stereo not drawn)	.	.	-3%	-28%	6%
CN(C)S(=O)(=O)c1ccc(C(=O)N2CCN(C(=O)C3CCCO3)CC2)cc1 (stereo not drawn)	.	0%	.	.	.
SMILES	ALDH1A1 inh	PLK1 PBD inh	VP16 counter	Sfp PPTase inh	RORgamma inh
Cc1ccc(S(=O)(=O)N2CCNC(=O)CC2)cc1	3%	-1%	6%	15%	12%
O=C(COc1ccccc1-c1ccccc1)NN=C1CCCC1	11µM*	2%	-25%	-8%	-8%
CC1CC=CC2C1C(=O)N(Cc1ccccc1)C2c1ccc(C(F)(F)F)cc1 (stereo not drawn)	.	.	?	2%	44%
CCOC(=O)N1CCN(C(=O)c2ccc(Oc3ccc([N+](=O)[O-])cc3)cc2)CC1	-4%	-11%	-29%	4%	12%
CN(C)CCCNC(=O)N1c2ccccc2C=Cc2ccccc21	.	27µM*	-3%	10%	5%
O=C(O)CSc1nnc2c(n1)[nH]c1ccccc12	2%	24µM*	0%	50µM*	1%
CCOC(=O)C1CCN(S(=O)(=O)c2ccc(CC)cc2)CC1	-5%	8.4µM*	?	-3%	?
CC12CCC(O)CC1=CCC1C2CCC2(C)C3=NN=CC3CC12 (stereo not drawn)	.	7%	.	.	.
CCC1(C)Cc2nc3[nH]c(=S)n(-c4ccccc4C)c(=O)c3cc2CO1 (stereo not drawn)	.	-3%	10µM*	20%	6.3µM*
CC1(C)CC(=O)C2=C(C1)NCN(Cc1ccc3c(c1)OCO3)C2	8%	27µM*	1%	5%	-26%
O=C(NCCN1CCC(n2c(=O)[nH]c3ccccc32)CC1)N1c2ccccc2Sc2ccccc21	.	-3%	.	.	.
O=C(NN=Cc1ccccc1O)c1cccc([N+](=O)[O-])c1	.	-13%	.	.	.
CCOC(=O)C1(C)CCCN1C(=O)c1ccc2ccccc2c1 (stereo not drawn)	.	2%	.	.	.
C=CCNC(=O)NC(=S)c1ccccc1	-5%	-2%	?	10%	13µM*
CC1=C(C(=O)c2ccccc2)C(c2ccc(O)cc2)NC(=S)N1 (stereo not drawn)	.	-3%	9%	-9%	-20%
Cc1ccc(NCc2nnc(SCC(N)=O)n2CC2CCCO2)c(C)c1 (stereo not drawn)	1%	30µM*	-1%	13%	19%
O=C(CCSc1ccccc1)N1CCN(c2ccccc2)CC1	3%	-6%	7%	0%	9%
CC1CN=C(NS(=O)(=O)c2ccccc2)N1 (stereo not drawn)	.	-6%	.	.	.
COc1ccc(NC(=S)NNC(=O)c2cccs2)cc1	?	-4%	-28%	23%	-37%
CCOC(=O)[C@]12CCC=C1N(Cc1ccc(Cl)cc1Cl)C(=O)[C@H](CC(=O)NCCCOC)C2	.	-9%	.	.	.
C/C(=N\NC(=O)CCc1ccccc1)c1ccc(Br)cc1	7%	-13%	-4%	11%	21%
CC(CCC(=O)O)C1CCC2C3CC(O)[C@@H]4CC(O)CC[C@]4(C)C3CC[C@@]12C (stereo partly drawn)	11%	.	2%	?	-34%
CCC(CC)NC(=O)c1ccc(NS(=O)(=O)c2ccc3[nH]c(=O)[nH]c3c2)cc1	.	-1%	?	?	?
COc1ccc(C2C3=C(CC(C)(C)CC3=O)Nc3c2c(=O)n(C)c(=O)n3C)cc1OC (stereo not drawn)	4%	12µM*	-6%	26%	24%
CC1=C(C(=O)N(C(C)C)C(C)C)CC(CC(=O)NC(c2ccccc2)c2ccccc2)C(=O)N1Cc1ccc(F)cc1 (stereo not drawn)	.	5%	.	.	.
